Results published in PubChem BioAssay (NCATS).
Inconclusive results are not listed. Active and inactive are the calls of the source. Calls come from the whole dose curve; as a rule, active = well fitted cell-killing curve with a large enough effect; inconclusive = small, poorly fitted or top-dose-only effect, or effect the other way; inactive = no such curve, though single readings can be large or run the other way.

assay: Quantitative highthroughput screen to assess conditional lethalithy of SEM cells grown in Human Plasma-Like Medium with dialyzed fetal bovine serum (HPLM+ds) (AID 1963882); conditions: SEM B-ALL cells in HPLM+ds, CellTiter-Glo viability, 48 h; series mostly up to 45.8 µM; note: nearly all actives have a fitted effect of over 35% in size
Outline: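 Each medium arm—HPLM with 10% dialyzed FBS, or RPMI1640 with 5 mM glucose and 10% untreated or dialyzed FBS—was screened against an 11-point, 3-fold compound titration for 48 h at 37 °C, with CellTiter-Glo luminescence as endpoint.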
Potency is the fitted concentration of half-maximal effect.

| Compound | Potency |
| --- | --- |
| Cc1cc(=O)c2c(O)c3c(O)cc(=O)c4c3c3c(cc(O)c1c23)C(C)(C)C=4O | inactive |
| CO[C@H]1/C=C\O[C@@]2(C)Oc3c(C)c(O)c4c(O)c(c5c(nc6cc(C)ccn65)c4c3C2=O)NC(=O)C(C)=CC=C[C@H](C)[C@H](O)[C@@H](C)[C@@H](O)[C@@H](C)[C@H](OC(C)=O)[C@H]1C | 18.7 µM (active) |
| Cc1onc(-c2ccccc2)c1C(=O)N[C@@H]1C(=O)N2[C@@H](C(=O)O)C(C)(C)S[C@@H]12 | inactive |
| CON=C(C(=O)N[C@@H]1C(=O)N2C(C(=O)OCOC(=O)C(C)(C)C)=C(C=Cc3scnc3C)CS[C@H]12)c1csc(N)n1 | inactive |
| CC[C@@]1([C@@H]2O[C@@H]([C@H]3O[C@@](O)(CO)[C@H](C)C[C@H]3C)C[C@H]2C)CC[C@H]([C@]2(C)CC[C@]3(C[C@H](O)[C@@H](C)[C@@H]([C@@H](C)[C@@H](OC)[C@H](C)C(=O)O)O3)O2)O1 | 0.512 µM (active) |
| COc1cc(C(=O)NS(=O)(=O)c2ccccc2C)ccc1Cc1cn(C)c2ccc(NC(=O)OC3CCCC3)cc12 | 20.9 µM (active) |
| CCOC(=O)C1=C[C@]2(CC)CCCN3CCc4c(n1c1ccccc41)[C@@H]32 | inactive |
| COc1cc2nc(-c3cc(F)ccc3O)nc(N[C@@H]3CNC[C@@H]3C(C)(C)O)c2cc1OC | 0.332 µM (active) |
| CC(=O)ON=C1C(c2c(O)[nH]c3cc(Br)ccc23)=Nc2ccccc21 | 1.18 µM (active) |
| CC(C)=CCCC(C)=CCCC(C)=CCSc1ccccc1C(=O)O | 6.62 µM (active) |
